The campaign covered roughly 5,500 compounds. About 2,000 (36%) were called active. Another 18% or so got no clear call; they are omitted. No stated cut-off is given here; in the data, active means normalized growth mostly below about 0.91 (no sharp cut-off); inconclusive means no clear call, values can overlap the other calls; inactive means mostly above about 0.92. The list shows a part of the results.
Assay: chemical genetic growth profiling, strain panel (AID 1159580);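 further: tested at 20 µM; growth read once vehicle control cultures reached saturation at 30 °C; 1 = growth at the plate median or of vehicle wells; lower values mean less growth of the strain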
Details: growth OD

Measured: normalized growth

CCOC(=O)OC(C)OC(=O)C1N2C(=O)C(NC(=O)[C@H](N)c3ccccc3)C2SC1(C)C (stereo not given in full)
inactive: S. cerevisiae deletion strains, locus YJR075W, strain HOC1, active compounds read low 0.966 | S. cerevisiae deletion strains, locus YKL009W, strain mrt4, active compounds read low 0.946 | S. cerevisiae deletion strains, locus YKL068W, active compounds read low 0.98 | S. cerevisiae deletion strains, locus YKL085W, strain MDH1 (second series), active compounds read low 0.989 | S. cerevisiae deletion strains, locus YKL085W, strain MDH1, active compounds read low 0.989 | S. cerevisiae deletion strains, locus YKL160W, strain elf1, active compounds read low 0.966 | S. cerevisiae deletion strains, locus YKL190W, strain CNB1, active compounds read low 0.975 | S. cerevisiae deletion strains, locus YKR001C, strain vps1, active compounds read low 0.98 | S. cerevisiae deletion strains, locus YKR026C, strain gcn3, active compounds read low 1.01 | S. cerevisiae deletion strains, locus YKR091W, strain srl3, active compounds read low 0.977 | S. cerevisiae deletion strains, locus YLL001W, strain dnm1, active compounds read low 0.96 | S. cerevisiae deletion strains, locus YLL026W, active compounds read low 0.998 | S. cerevisiae deletion strains, locus YLL041C, strain sdh2, active compounds read low 0.983 | S. cerevisiae deletion strains, locus YLR027C, strain aat2, active compounds read low 0.984 | S. cerevisiae deletion strains, locus YLR039C, strain RIC1, active compounds read low 0.991 | S. cerevisiae deletion strains, locus YLR058C, strain SHM2, active compounds read low 0.963 | S. cerevisiae deletion strains, locus YLR102C, strain apc9, active compounds read low 0.987 | S. cerevisiae deletion strains, locus YLR113W, strain HOG1, active compounds read low 0.966 | S. cerevisiae deletion strains, locus YLR221C, strain rsa3, active compounds read low 0.999 | S. cerevisiae deletion strains, locus YLR258W, strain gsy2, active compounds read low 1 | S. cerevisiae deletion strains, locus YLR262C, strain YPT6 (second series), active compounds read low 0.982 | S. cerevisiae deletion strains, locus YLR262C, strain YPT6, active compounds read low 0.964 | S. cerevisiae deletion strains, locus YLR268W, strain sec22, active compounds read low 0.988 | S. cerevisiae deletion strains, locus YLR320W, strain mms22, active compounds read low 0.96 | S. cerevisiae deletion strains, locus YLR330W, strain CHS5, active compounds read low 0.992 | S. cerevisiae deletion strains, locus YLR342W, strain FKS1 (second series), active compounds read low 1.11 | S. cerevisiae deletion strains, locus YLR342W, strain FKS1, active compounds read low 0.976 | S. cerevisiae deletion strains, locus YLR357W, strain rsc2, active compounds read low 0.961 | S. cerevisiae deletion strains, locus YLR370C, strain arc18, active compounds read low 0.982 | S. cerevisiae deletion strains, locus YLR371W, strain rom2, active compounds read low 0.999 | S. cerevisiae deletion strains, locus YLR384C, strain iki3, active compounds read low 0.974 | S. cerevisiae deletion strains, locus YLR418C, strain cdc73, active compounds read low 0.978 | S. cerevisiae deletion strains, locus YML016C, strain PPZ1, active compounds read low 0.986 | S. cerevisiae deletion strains, locus YML032C, strain rad52, active compounds read low 0.962 | S. cerevisiae deletion strains, locus YML120C, strain ndi1, active compounds read low 0.974 | S. cerevisiae deletion strains, locus YML124C, strain tub3, active compounds read low 0.987 | S. cerevisiae deletion strains, locus YMR058W, strain fet3, active compounds read low 0.977 | S. cerevisiae deletion strains, locus YMR078C, strain ctf18, active compounds read low 0.994 | S. cerevisiae deletion strains, locus YMR125W, strain sto1, active compounds read low 0.99 | S. cerevisiae deletion strains, locus YMR129W, active compounds read low 0.992 | S. cerevisiae deletion strains, locus YMR205C, strain PFK2, active compounds read low 0.966 | S. cerevisiae deletion strains, locus YMR223W, strain ubp8, active compounds read low 0.986 | S. cerevisiae deletion strains, locus YMR231W, strain pep5, active compounds read low 0.998 | S. cerevisiae deletion strains, locus YMR263W, strain SAP30, active compounds read low 0.967 | S. cerevisiae deletion strains, locus YMR307W, strain GAS1, active compounds read low 1.04 | S. cerevisiae deletion strains, locus YNL067W, strain RPL9B, active compounds read low 0.945 | S. cerevisiae deletion strains, locus YNL071W, strain lat1, active compounds read low 0.998 | S. cerevisiae deletion strains, locus YNL153C, strain GIM3, active compounds read low 0.932 | S. cerevisiae deletion strains, locus YNL183C, strain NPR1, active compounds read low 0.947 | S. cerevisiae deletion strains, locus YNL209W, strain ssb2, active compounds read low 0.989 | S. cerevisiae deletion strains, locus YNL233W, strain BNI4, active compounds read low 0.97 | S. cerevisiae deletion strains, locus YNL248C, strain rpa49, active compounds read low 0.985 | S. cerevisiae deletion strains, locus YNL250W, strain rad50, active compounds read low 0.968 | S. cerevisiae deletion strains, locus YNL271C, strain bni1, active compounds read low 0.986 | S. cerevisiae deletion strains, locus YNL298W, strain CLA4, active compounds read low 0.982 | S. cerevisiae deletion strains, locus YNL307C, strain MCK1, active compounds read low 0.995 | S. cerevisiae deletion strains, locus YNL322C, strain KRE1 (second series), active compounds read low 0.968 | S. cerevisiae deletion strains, locus YNL322C, strain KRE1, active compounds read low 0.985 | S. cerevisiae deletion strains, locus YNR049C, strain mso1, active compounds read low 0.976 | S. cerevisiae deletion strains, locus YNR052C, strain pop2, active compounds read low 0.987 | S. cerevisiae deletion strains, locus YOL006C, strain TOP1, active compounds read low 0.825 | S. cerevisiae deletion strains, locus YOL012C, strain htz1 0.766 | S. cerevisiae deletion strains, locus YOL147C, strain pex11, active compounds read low 0.993 | S. cerevisiae deletion strains, locus YOR001W, strain rrp6, active compounds read low 1.01 | S. cerevisiae deletion strains, locus YOR061W, strain CKA2, active compounds read low 0.949 | S. cerevisiae deletion strains, locus YOR069W, strain VPS5, active compounds read low 0.992 | S. cerevisiae deletion strains, locus YOR070C, strain gyp1, active compounds read low 0.993 | S. cerevisiae deletion strains, locus YOR080W, strain dia2, active compounds read low 0.975 | S. cerevisiae deletion strains, locus YOR083W, strain WHI5, active compounds read low 0.967 | S. cerevisiae deletion strains, locus YOR106W, strain vam3, active compounds read low 0.952 | S. cerevisiae deletion strains, locus YOR136W, strain idh2, active compounds read low 0.974 | S. cerevisiae deletion strains, locus YOR144C, strain elg1, active compounds read low 0.987 | S. cerevisiae deletion strains, locus YOR184W, strain ser1, active compounds read low 0.985 | S. cerevisiae deletion strains, locus YOR231W, strain MKK1, active compounds read low 0.978 | S. cerevisiae deletion strains, locus YOR265W, strain rbl2, active compounds read low 0.993 | S. cerevisiae deletion strains, locus YOR270C, strain vph1, active compounds read low 0.92 | S. cerevisiae deletion strains, locus YOR290C, strain snf2, active compounds read low 0.985 | S. cerevisiae deletion strains, locus YOR316C, strain cot1, active compounds read low 0.976 | S. cerevisiae deletion strains, locus YPL051W, strain arl3, active compounds read low 0.99 | S. cerevisiae deletion strains, locus YPL055C, strain LGE1, active compounds read low 0.881 | S. cerevisiae deletion strains, locus YPL078C, strain atp4, active compounds read low 0.971 | S. cerevisiae deletion strains, locus YPL106C, strain sse1, active compounds read low 0.955 | S. cerevisiae deletion strains, locus YPL240C, strain hsp82, active compounds read low 1 | S. cerevisiae deletion strains, locus YPL256C, strain CLN2, active compounds read low 0.978 | S. cerevisiae deletion strains, locus YPR119W, strain clb2, active compounds read low 0.983 | S. cerevisiae deletion strains, locus YPR141C, strain kar3, active compounds read low 0.978 | S. cerevisiae deletion strains, locus YPR163C, strain tif3, active compounds read low 0.984 | S. cerevisiae deletion strains, locus YPR167C, strain met16, active compounds read low 0.996 | S. cerevisiae deletion strains, strain wtn01, active compounds read low 0.992 | S. cerevisiae strains, strain wild type, active compounds read low 0.98
